Screening data deposited in PubChem by National Center for Advancing Translational Sciences (NCATS).
Sampled rows, rich in hits. Any-hit rate of the full collection: about 3.1%.
BRCA1 expr act = qHTS Assay to Identify Small Molecule Activators of BRCA1 Expression. Potency, µM (doses to about 46.1 µM), actives largely listed as activators. 1.1% of 380,000 active. MCF7-BRCA1-FFLuc reporter, luminescence, 48 h; response scale: scaled: vehicle 0%, 10 µM genistein 100%; also: nearly all actives have a fitted effect of over 80% in size
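Quantitative HTS in MCF7 cells stably reporting BRCA1 expression via firefly luciferase. Compound treatment lasts 48 h at 37 °C in phenol-red free MEM. Activation is expressed relative to genistein at 10 microM and DMSO.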
ELG1 DNA repair = qHTS screen for small molecules that inhibit ELG1-dependent DNA repair in human embryonic kidney (HEK293T) cells expressing luciferase-tagged ELG1; 2.3% of 330,000 active; HEK293T ELG1-luciferase reporter, luminescence, 16 h; DNA damage induced by 5-fluorouridine; Potency, µM (series often up to 46.1 µM), usual class: inhibitors; AID 504467, 2011; also: nearly all actives have a fitted effect of over 55% in size
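HEK293T cells expressing luciferase-tagged ELG1 (2,000/well) received 5-Fluorouridine plus compound or DMSO for 16 hr at 37 °C. Luciferase was read by ONE-Glo luminescence after 30 min at room temperature.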
IL2 activator = qHTS of IL-2 Activators | activation, % (series mostly up to about 46 µM) | 0.065% of 360,000 active | IL-2 activation reporter assay, cell-based qHTS; stimulated with anti-CD3/CD4/CD28 beads; in transgenic mouse T cells | AID 652025, 2013; in the data active = activation above about 50%; inconclusive = mostly about 30% to 49%
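Unstimulated transgenic mouse T cells; 60-min compound exposure; bead-based TCR/CD4/CD28 stimulation; 18 h culture, 37 degrees C; dual fluorescence (EGFP, DsRed) plate cytometry.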
Nrf2 activator = qHTS of Nrf2 Activators | 0.31% of 410,000 active | Potency, µM (titrated, usually from 46.1 µM), usual class: activators | AREc32 ARE-luciferase reporter (MCF7-derived line), luminescence, 24 h; also: nearly all actives have a fitted effect of over 65% in size
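AREc32_Fluc, 1000 cells/well, OPTI-MEM + 5% FBS, o/n 37 deg C 5% CO2; 23 nL cpd by pin tool, 24 hr; Steady-Glo 30 min RT, luminescence.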
Large screens that a line does not name were inactive. Unless noted, calls follow the shape of the dose curve; as a rule, active = well fitted curve in the direction sought with a large enough effect; inconclusive = small, poorly fitted or top-dose-only effect, or another doubt; inactive = no such curve, though single readings can be large; an effect the other way counts as inactive or inconclusive.

COc1ccc2cc3cc(C(=O)N4CCN(c5ccccc5F)CC4)oc3nc2c1	none (no result: ELG1 DNA repair, IL2 activator)
C=CCn1c(C)cc(-c2csc(NC(=O)CCc3nc4ccccc4c(=O)[nH]3)n2)c1C	ELG1 DNA repair inconclusive
CCC1(c2ccc(Cl)cc2)NC(=O)N(Cc2ccc(C(=O)OC)cc2)C1=O (configuration not stated)	ELG1 DNA repair 20.6µM
CCOc1ccc(N/C(C)=C/C(=O)c2ccc3c(c2)OCCO3)cc1	BRCA1 expr act 4.47µM, ELG1 DNA repair inconclusive
CC1Cc2ccccc2N1C(=O)COC(=O)c1c2c(nc3ccccc13)CCCCC2 (configuration not stated)	ELG1 DNA repair 13µM
CC(C)C(=O)Nc1ccc(NC(=O)c2ccccn2)cn1	BRCA1 expr act 2.5µM, ELG1 DNA repair inconclusive
CCOC(=O)C1CCC(CN(Cc2ccc(OC)cc2)S(=O)(=O)c2ccc(F)c(C(=O)Nc3cc(Cl)ccc3OC)c2)CC1 (configuration not stated)	none (no result: BRCA1 expr act, ELG1 DNA repair, IL2 activator)
CC(=O)c1c(C)nc(-c2ccccc2)nc1N	ELG1 DNA repair inconclusive
COc1ccc(CN(Cc2cc3cc4c(cc3[nH]c2=O)OCO4)C(=O)NC2CCCCC2)cc1	ELG1 DNA repair 16.4µM
O=C(c1ccc(=O)n(Cc2ccccc2)n1)N1CCN(C/C=C/c2ccccc2)CC1	ELG1 DNA repair 16µM
CCC(=O)N(C1=C(NC)C(=O)c2ccccc2C1=O)C(C)C	ELG1 DNA repair inconclusive
COc1ccccc1N=c1oc2cc(O)ccc2cc1C(N)=O	BRCA1 expr act 10µM, ELG1 DNA repair inconclusive
Cc1ccc(CC(=O)Nc2cccc(C)n2)cc1	BRCA1 expr act 10µM, ELG1 DNA repair inconclusive
Cc1cccc(NC(=O)C(=O)NCC2CCCO2)c1 (configuration not stated)	BRCA1 expr act 2.2µM, ELG1 DNA repair inconclusive
CN(C)N=Nc1ccc(S(N)(=O)=O)cc1	none
COC(=O)c1n[nH]n(-c2ccccc2)c1=O	none (no result: ELG1 DNA repair, IL2 activator)
Cc1ccc(C)c(Cn2c(=O)n(C(C)C)c(=O)c3oc4ccccc4c32)c1	none (no result: BRCA1 expr act, ELG1 DNA repair, IL2 activator)
Fc1ccccc1N1CCN(c2c3c(nc4nncn24)CCC3)CC1	none (no result: ELG1 DNA repair, IL2 activator)
O=C(Nc1nccs1)c1cc(N2CCOCC2)nc2ccccc12	ELG1 DNA repair 18µM
COC(=O)c1ccc(-n2nnc(-c3nc(-c4ccc5c(c4)OCO5)no3)c2C)cc1	none (no result: BRCA1 expr act, ELG1 DNA repair, IL2 activator)
CCN1/C(=C/C=C/c2oc3ccc(-c4ccccc4)cc3[n+]2CC)Oc2ccc(-c3ccccc3)cc21	ELG1 DNA repair 12µM, IL2 activator inconclusive
Cc1c(C(=O)O)oc2ccc(S(=O)(=O)N3CC(C)CC(C)C3)cc12 (configuration not stated)	none
Cc1nn2c3ccccc3nc2c2ccccc12	ELG1 DNA repair inconclusive, Nrf2 activator 7.9µM
CC[N+]1(C)CCC(O)(c2ccc(OC)cc2)C(C(=O)c2ccc(OC)cc2)C1 (configuration not stated)	Nrf2 activator inconclusive (no result: ELG1 DNA repair)
CCCCCCC[C@@H](C/C=C/CCC(=O)N(C)C/C(=C/Cl)C/C(=C\C(=O)N1C[C@H](O)CC1=O)OC)OC	ELG1 DNA repair inconclusive
COc1ccc(-c2noc(N3CCC(C(=O)Nc4ccc(OC)cc4OC)CC3)n2)cc1	ELG1 DNA repair 13µM
CSC1=N/C(=C\c2ccccc2)C(=O)N1C	Nrf2 activator 11µM
Cc1ccccc1Cn1ccc(NC(=O)c2cnn3c(C(F)(F)F)cc(-c4ccco4)nc23)n1	ELG1 DNA repair 7.9µM
Cc1ccccc1NC(=O)CSc1nc(-c2ccccc2)cn1-c1ccccc1F	none (no result: BRCA1 expr act, ELG1 DNA repair, IL2 activator)
Cc1nc2ccc(S(=O)(=O)NCC(=O)N3CCN(c4ccccc4)CC3)cc2s1	ELG1 DNA repair 23µM
COc1ccc2oc(=O)cc(-c3cc4cccc(OC)c4o3)c2c1	none
COc1ccc(C2C(=O)N(C3CCC(C)CC3)CC(=O)N2CCC2=CCCCC2)cc1OC (configuration not stated)	none (no result: BRCA1 expr act, ELG1 DNA repair, IL2 activator)
Cc1cc(C)cc(NC(=O)CN2CCc3cc4c(cc3C2C)OCCCO4)c1 (configuration not stated)	ELG1 DNA repair inconclusive
CS(=O)(=O)c1nc(S(=O)(=O)c2ccc(Cl)cc2)c(N2CCOCC2)s1	Nrf2 activator 6.31µM
Cc1ccc(Nc2c3c(nc4nncn24)CCC3)c(C)c1	none (no result: BRCA1 expr act, ELG1 DNA repair, IL2 activator)
CCOc1ccc(Oc2ccc(NS(=O)(=O)c3cc(C(=O)O)ccc3Cl)cc2)cc1	none
CCC1CCCCN1C(=O)CSc1nnc(-c2cccc(Cl)c2)o1 (configuration not stated)	BRCA1 expr act 10µM, ELG1 DNA repair inconclusive
CCc1ccc(O)c(C(=O)c2cnc3cc(-c4ccc(C)cc4)nn3c2)c1	none (no result: ELG1 DNA repair, IL2 activator)
CC(=O)N(CCc1ccccc1C)Cc1cc2ccc(C)cc2[nH]c1=O	ELG1 DNA repair 16.4µM
Cc1ccc(CCNC(=O)c2cn(C)c3ccc(S(=O)(=O)N4CCC(C)CC4)cc3c2=O)cc1	none (no result: BRCA1 expr act, ELG1 DNA repair, IL2 activator)
Cc1ccc(O)c(NC(=O)CCSc2nc(-c3ccco3)cc(C(F)(F)F)n2)c1	none (no result: BRCA1 expr act, ELG1 DNA repair, IL2 activator)
COc1cc(-c2c(C#N)c(N)nc3c2CCCC3)cc(OC)c1OC	none
CS(=O)(=O)n1nc(OC(=O)c2cc(Br)ccc2Cl)cc1N	none
O=C1S/C(=C\C=C\c2ccco2)C(=O)N1c1ccccc1	BRCA1 expr act 3.5µM, ELG1 DNA repair inconclusive, Nrf2 activator 8.9µM
CCOc1ccc(NC(=O)CN2CCN(CC(=O)Nc3ccccc3OC)CC2)cc1	ELG1 DNA repair inconclusive
COc1cc(/C=N/Nc2nc3c(c(=O)n(C)c(=O)n3C)n2Cc2ccccc2)ccc1OC(=O)c1ccco1	ELG1 DNA repair 18µM
CN(C)C(=O)CSc1nnc(CCN)o1	none
CCC(=O)c1ccc(OCc2ccccc2)c(OC)c1	BRCA1 expr act 6.31µM, ELG1 DNA repair inconclusive
COc1ccc(CCNC(=O)c2cc(Nc3ccccc3)nc3ccccc23)cc1OC	none (no result: BRCA1 expr act, ELG1 DNA repair, IL2 activator)
CCc1ccc(C(=O)COC(=O)c2cc([N+](=O)[O-])ccc2NCCO)cc1	ELG1 DNA repair 15µM
O=C(Cc1ccc(S(=O)(=O)N2CCOCC2)s1)Nc1cc(C(F)(F)F)cc(C(F)(F)F)c1	ELG1 DNA repair 20.6µM
Cc1ccc(NC(=O)c2ccc(F)cc2)cc1S(=O)(=O)N1CCCCCC1	ELG1 DNA repair 16µM
Cc1ccc2scc(N3CCCC(C)C3)c(=O)c2c1 (configuration not stated)	BRCA1 expr act inconclusive (no result: ELG1 DNA repair, IL2 activator)
COc1ccc(NC(=O)C#Cc2ccccc2)cc1	ELG1 DNA repair inconclusive, Nrf2 activator 14µM
N#CCCN1CCN(C(=S)c2ccc(-c3cccc(Cl)c3)o2)CC1	BRCA1 expr act 10µM, ELG1 DNA repair inconclusive
Cc1nc2nc(SCC(=O)NCCc3ccc(Cl)cc3)nn2c(C)c1Cc1ccccc1	none (no result: BRCA1 expr act, ELG1 DNA repair, IL2 activator)
Cn1cc(/C=C/c2cc[n+](C)cc2)c2cc(F)ccc21	ELG1 DNA repair inconclusive, IL2 activator 206
CCOc1ccc(NC(=O)CN2CCN(C3c4ccccc4-c4ccccc43)CC2)cc1	ELG1 DNA repair 13µM
CCn1cc(C(=O)NCC2CCCO2)c(=O)c2cc(S(=O)(=O)N(C)C3CCCCC3)ccc21 (configuration not stated)	ELG1 DNA repair 16µM
O=C1CN2CCC1C/C2=C\c1ccnc2c(Cl)cccc12 (configuration not stated)	ELG1 DNA repair 10.3µM
